Test results: PubChem BioAssay (NCI)
About 83,000 compounds went through this panel and 20% of them were active in at least one assay; those are over-represented in the sample as a whole.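 Cell lines were cultured in 96-well plates, exposed to a single compound concentration, and assessed for percent growth 48 hours later.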 Calls of active or inactive are those of the source. The calls were made as follows: active = growth percent below 10; inactive = the rest.

How the values were obtained:
Assay in all cases: NCI-60 one-dose screen, 48 h (100 = growth as untreated, 0 = no growth, -100 = all killed)
Settings in all cases: 10 µM unless noted
EKVX NSCLC = test system: EKVX NSCLC
SN12C renal = test system: SN12C renal
UO-31 renal = test system: UO-31 renal
ACHN renal = test system: ACHN renal
CAKI-1 renal = test system: CAKI-1 renal
A498 renal = test system: A498 renal
CCRF-CEM leukemia = test system: CCRF-CEM leukemia
MOLT-4 leukemia = test system: MOLT-4 leukemia
SR leukemia = test system: SR leukemia
RPMI-8226 leukemia = test system: RPMI-8226 leukemia
OVCAR-8 ovarian = test system: OVCAR-8 ovarian
OVCAR-5 ovarian = test system: OVCAR-5 ovarian
OVCAR-4 ovarian = test system: OVCAR-4 ovarian
SK-OV-3 ovarian = test system: SK-OV-3 ovarian
IGROV1 ovarian = test system: IGROV1 ovarian
OVCAR-3 ovarian = test system: OVCAR-3 ovarian
HS 578T breast = test system: HS 578T breast
NCI/ADR-RES ovarian = test system: NCI/ADR-RES ovarian
T-47D breast = test system: T-47D breast
TK-10 renal = test system: TK-10 renal

Measured: growth

CN(C)S(=O)(=O)c1oc(-c2ccccc2)nc1C#N
inactive: EKVX NSCLC 78.3% | SN12C renal 72.4% | CAKI-1 renal 53.7% | A498 renal 65.6% | RPMI-8226 leukemia 76% | OVCAR-8 ovarian 94.4% | OVCAR-5 ovarian 100% | OVCAR-4 ovarian 99.7% | SK-OV-3 ovarian 136% | IGROV1 ovarian 38.8% | OVCAR-3 ovarian 62.4% | HS 578T breast 107% | NCI/ADR-RES ovarian 107% | T-47D breast 59.6%
active: UO-31 renal -51% | ACHN renal -83.9% | CCRF-CEM leukemia 1.79% | MOLT-4 leukemia -13.1% | SR leukemia -19.7%

CNC(=O)c1cc(-c2ccc(NC(=O)Nc3ccc(N4CCN(C)CC4)c(C(F)(F)F)c3)cc2)nc2cccnc12
active: EKVX NSCLC -74% | SN12C renal -73.4% | UO-31 renal -81% | TK-10 renal -89.1% | ACHN renal -94.6% | CAKI-1 renal -80.4% | CCRF-CEM leukemia -15.1% | MOLT-4 leukemia -30.5% | SR leukemia -45.4% | RPMI-8226 leukemia -35.8% | OVCAR-8 ovarian -84% | OVCAR-4 ovarian -82.4% | IGROV1 ovarian -83.9% | HS 578T breast -55.7% | NCI/ADR-RES ovarian -21.6% | T-47D breast -18.8%
inactive: SK-OV-3 ovarian 59.7%

CCCCCCNC(=O)Oc1ccc(/C(=C(/C)c2ccccc2)c2ccc(OCCN3CCCCCC3)cc2)cc1
inactive: EKVX NSCLC 64.2% | SN12C renal 42.8% | UO-31 renal 28.9% | ACHN renal 69.3% | CAKI-1 renal 35.9% | A498 renal 78.7% | CCRF-CEM leukemia 16.3% | OVCAR-8 ovarian 66.1% | OVCAR-5 ovarian 69.3% | OVCAR-4 ovarian 49.7% | SK-OV-3 ovarian 98.7% | IGROV1 ovarian 51.4% | OVCAR-3 ovarian 48.9% | HS 578T breast 51.4% | NCI/ADR-RES ovarian 64.5% | T-47D breast 21.6%
active: MOLT-4 leukemia 4.41% | SR leukemia -37.4% | RPMI-8226 leukemia -27.7%

Clc1ccc(Cc2nnc3sc(-c4cccnc4)nn23)cc1
inactive: EKVX NSCLC 85.2% | SN12C renal 100% | UO-31 renal 71.7% | ACHN renal 96.8% | CAKI-1 renal 84% | A498 renal 83.9% | CCRF-CEM leukemia 98.9% | MOLT-4 leukemia 97.2% | SR leukemia 91.1% | RPMI-8226 leukemia 97.5% | OVCAR-8 ovarian 96.6% | OVCAR-5 ovarian 94.7% | OVCAR-4 ovarian 94.2% | SK-OV-3 ovarian 114% | IGROV1 ovarian 95.4% | OVCAR-3 ovarian 107% | HS 578T breast 101% | NCI/ADR-RES ovarian 81.3% | T-47D breast 89.2%

Clc1ccc2oc3c(NCCCn4ccnc4)c4ccccc4nc3c2c1
active: ACHN renal 9.12% | MOLT-4 leukemia 7.69% | SR leukemia -5.22%
inactive: EKVX NSCLC 73.8% | SN12C renal 38.4% | UO-31 renal 30% | CAKI-1 renal 30.6% | A498 renal 14.3% | CCRF-CEM leukemia 19.4% | RPMI-8226 leukemia 37.6% | OVCAR-8 ovarian 43.4% | OVCAR-5 ovarian 50.1% | OVCAR-4 ovarian 63% | SK-OV-3 ovarian 93.9% | IGROV1 ovarian 36.5% | OVCAR-3 ovarian 76.7% | HS 578T breast 61.7% | NCI/ADR-RES ovarian 41.2% | T-47D breast 88.9%

Cc1cccc2sc(/N=C(\N)C(Br)Br)nc12
inactive: EKVX NSCLC 19.9% | SN12C renal 18.2% | UO-31 renal 30.6% | A498 renal 38.7% | OVCAR-8 ovarian 32.7% | OVCAR-5 ovarian 41.2% | OVCAR-4 ovarian 64.7% | SK-OV-3 ovarian 87.5% | OVCAR-3 ovarian 29.2% | HS 578T breast 37.2% | NCI/ADR-RES ovarian 17.6% | T-47D breast 41.4%
active: ACHN renal -13.5% | CAKI-1 renal 3.85% | CCRF-CEM leukemia 1.81% | MOLT-4 leukemia 2.63% | SR leukemia -23.6% | RPMI-8226 leukemia 2.19% | IGROV1 ovarian -65.7%

Cc1nc(-c2cc3ccccc3oc2=O)ccc1C(=O)/C=C/c1ccc(N2CCOCC2)cc1
inactive: EKVX NSCLC 86.6% | SN12C renal 83.8% | UO-31 renal 83.9% | ACHN renal 70.9% | CAKI-1 renal 65.1% | A498 renal 75.2% | CCRF-CEM leukemia 72.4% | MOLT-4 leukemia 66.1% | SR leukemia 26% | RPMI-8226 leukemia 93.4% | OVCAR-8 ovarian 81% | OVCAR-5 ovarian 101% | OVCAR-4 ovarian 72.4% | SK-OV-3 ovarian 88.7% | IGROV1 ovarian 82.6% | OVCAR-3 ovarian 87% | HS 578T breast 59.7% | NCI/ADR-RES ovarian 67.3% | T-47D breast 80.2%

CS(=O)(=O)c1ccc(-c2nc3ccccn3c2/C=N/Nc2nc(-c3ccc(Br)cc3)cs2)cc1
inactive: EKVX NSCLC 97.8% | SN12C renal 103% | UO-31 renal 84.8% | ACHN renal 103% | CAKI-1 renal 96.9% | A498 renal 78% | CCRF-CEM leukemia 90.8% | MOLT-4 leukemia 94% | SR leukemia 95.1% | RPMI-8226 leukemia 94.1% | OVCAR-8 ovarian 99.1% | OVCAR-5 ovarian 110% | OVCAR-4 ovarian 107% | SK-OV-3 ovarian 140% | IGROV1 ovarian 111% | OVCAR-3 ovarian 139% | HS 578T breast 112% | NCI/ADR-RES ovarian 107% | T-47D breast 94%

COc1cc(-c2ccc3ncnc(NC(C)c4ccccc4)c3c2)cnc1OC (configuration not stated)
active: A498 renal -14.9% | IGROV1 ovarian -23.2% | T-47D breast 1.57%
inactive: EKVX NSCLC 19.5% | SN12C renal 39.1% | UO-31 renal 19.1% | ACHN renal 21% | CAKI-1 renal 16.4% | CCRF-CEM leukemia 56.3% | MOLT-4 leukemia 45.1% | SR leukemia 43.7% | RPMI-8226 leukemia 26.5% | OVCAR-8 ovarian 55.2% | OVCAR-5 ovarian 42.8% | OVCAR-4 ovarian 49% | SK-OV-3 ovarian 40.4% | OVCAR-3 ovarian 25.2% | HS 578T breast 21.1% | NCI/ADR-RES ovarian 58.8%

Clc1ccc2c(NCCCn3ccnc3)c3oc4ccccc4c3nc2c1
inactive: EKVX NSCLC 16.1% | SN12C renal 33.2% | UO-31 renal 36.2% | ACHN renal 18.1% | CAKI-1 renal 22.1% | CCRF-CEM leukemia 37.4% | MOLT-4 leukemia 13.3% | RPMI-8226 leukemia 26.4% | OVCAR-8 ovarian 32.1% | OVCAR-5 ovarian 38.2% | OVCAR-4 ovarian 55% | SK-OV-3 ovarian 104% | IGROV1 ovarian 32.9% | OVCAR-3 ovarian 68.4% | HS 578T breast 61.6% | NCI/ADR-RES ovarian 45% | T-47D breast 60.1%
active: A498 renal 8.07% | SR leukemia 9.35%

OC1CCN(CCCOc2c3ccc(Cl)cc3nc3c2oc2ccc(Cl)cc23)CC1
active: UO-31 renal 7.4% | ACHN renal -98.4% | CAKI-1 renal 3.71% | A498 renal -7.6% | CCRF-CEM leukemia -28.8% | MOLT-4 leukemia 0.17% | SR leukemia -39.3% | RPMI-8226 leukemia -8.79% | OVCAR-5 ovarian -28.1% | IGROV1 ovarian 9.03%
inactive: EKVX NSCLC 34.7% | SN12C renal 23.2% | OVCAR-8 ovarian 27.7% | OVCAR-4 ovarian 55% | SK-OV-3 ovarian 50.8% | OVCAR-3 ovarian 46.5% | HS 578T breast 20.5% | NCI/ADR-RES ovarian 32.4% | T-47D breast 52.3%

COc1ccc(NC(=O)c2sc3nc(-c4cnccn4)cc(-c4cccs4)c3c2N)cc1
inactive: EKVX NSCLC 87.6% | SN12C renal 80.8% | UO-31 renal 52.3% | ACHN renal 43.8% | CAKI-1 renal 36.4% | A498 renal 49.5% | CCRF-CEM leukemia 94.6% | MOLT-4 leukemia 83.5% | SR leukemia 71.6% | RPMI-8226 leukemia 74.2% | OVCAR-8 ovarian 71.7% | OVCAR-5 ovarian 93.1% | OVCAR-4 ovarian 82.1% | SK-OV-3 ovarian 23.1% | IGROV1 ovarian 86.3% | OVCAR-3 ovarian 76.8% | HS 578T breast 73.7% | NCI/ADR-RES ovarian 78.2% | T-47D breast 67.8%

Oc1c(Cl)cc(Cl)c2ccc(CN3CCCCC3)nc12
inactive: EKVX NSCLC 30.6% | SN12C renal 42.9% | UO-31 renal 35.7% | ACHN renal 29.4% | CAKI-1 renal 36.2% | A498 renal 49.9% | CCRF-CEM leukemia 18.6% | MOLT-4 leukemia 26.1% | SR leukemia 18.8% | RPMI-8226 leukemia 38.1% | OVCAR-8 ovarian 23% | OVCAR-5 ovarian 55.7% | OVCAR-4 ovarian 33.3% | SK-OV-3 ovarian 62.1% | IGROV1 ovarian 33.9% | OVCAR-3 ovarian 27.6% | HS 578T breast 66.5% | NCI/ADR-RES ovarian 19.3% | T-47D breast 48.1%

COc1cccc(N2CCN(c3ncnc4c3[nH]c3ccc(F)cc34)C[C@@H]2C)c1
active: EKVX NSCLC -0.593% | SN12C renal -28.2% | UO-31 renal -98.8% | TK-10 renal -31.6% | ACHN renal -12.9% | CAKI-1 renal -28.6% | CCRF-CEM leukemia -16.1% | MOLT-4 leukemia -42% | SR leukemia -22.8% | RPMI-8226 leukemia -34.7% | OVCAR-8 ovarian -96.7% | OVCAR-4 ovarian -56.5% | SK-OV-3 ovarian -3.28% | OVCAR-3 ovarian -7.65% | HS 578T breast -18.7% | NCI/ADR-RES ovarian 7.77% | T-47D breast -52.6%

N#Cc1nc(-c2ccccc2)oc1S(N)(=O)=O
active: SR leukemia 3.32%
inactive: EKVX NSCLC 97.5% | SN12C renal 49.6% | UO-31 renal 72.3% | ACHN renal 73% | CAKI-1 renal 63.1% | A498 renal 83.1% | CCRF-CEM leukemia 14.6% | MOLT-4 leukemia 41.4% | RPMI-8226 leukemia 46.2% | OVCAR-8 ovarian 79.1% | OVCAR-5 ovarian 74.1% | OVCAR-4 ovarian 84.2% | SK-OV-3 ovarian 135% | IGROV1 ovarian 49.2% | OVCAR-3 ovarian 77.4% | HS 578T breast 95% | NCI/ADR-RES ovarian 82.7% | T-47D breast 64.1%

CCOc1ccc2nc(NC(=O)c3ccc(C(F)(F)F)cc3)sc2c1
inactive: EKVX NSCLC 102% | SN12C renal 101% | UO-31 renal 104% | TK-10 renal 95.4% | ACHN renal 110% | CAKI-1 renal 98.1% | CCRF-CEM leukemia 92.1% | MOLT-4 leukemia 103% | SR leukemia 89.5% | RPMI-8226 leukemia 100% | OVCAR-8 ovarian 107% | OVCAR-5 ovarian 105% | OVCAR-4 ovarian 107% | HS 578T breast 114% | T-47D breast 97.7%

COc1cc(/C=C/C(=O)c2ccc(Cl)cc2)ccc1Oc1nc(NCCO)nc(N2CCOCC2)n1
active: SR leukemia 9.04%
inactive: EKVX NSCLC 99.6% | SN12C renal 96.6% | UO-31 renal 76.7% | TK-10 renal 110% | ACHN renal 98.8% | CAKI-1 renal 94.2% | CCRF-CEM leukemia 78.4% | MOLT-4 leukemia 78.6% | RPMI-8226 leukemia 65.4% | OVCAR-8 ovarian 104% | OVCAR-5 ovarian 102% | OVCAR-4 ovarian 114% | IGROV1 ovarian 99% | HS 578T breast 84% | T-47D breast 86.1%
